# In PubChem BioAssay (NCATS):
# Several values for one entry are separate records, joined by “and”; a condition that tells them apart may be missing. Identical values can stand only once. Inconclusive results are not listed. Where a call stands in place of a potency, no number is given. A structure can be active in one record and inactive in another. Unmarked numbers belong to inactive results. Activity calls are given as the source filed them. Calls follow the shape of the dose curve; as a rule, active = well fitted inhibition curve with a large enough effect; inconclusive = small, poorly fitted or top-dose-only effect; inactive = flat fitted curve, though single readings scatter.
# How the values were obtained:
# HaCat [1] = experiment: Cytotoxic Profiling of Annotated Libraries Using Quantitative High-Throughput Screening (AID 1296008); conditions: Five cell lines viability, CellTiter-Glo ATP luminescence, 48-72 h; max response: active compounds read low
# Procedure, shortened: (§1)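 Cells exposed to compounds for 48 or 72 hr at 37 degrees Celsius. Viability read as ATP-coupled luminescence with CellTiter-Glo after 10 min at room temperature.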
# KB-3-1 = experiment: as above; conditions: Five cell lines viability, CellTiter-Glo ATP luminescence, 48-72 h; max response: active compounds read low
# Procedure, shortened: as §1
# NIH3T3 [2] = experiment: as above; conditions: Five cell lines viability, CellTiter-Glo ATP luminescence, 48-72 h; max response: active compounds read low
# Procedure, shortened: as §1
# HACAT [3] = experiment: qHTS assay to identify novel small-molecules to repurpose for Merkel cell carcinoma treatment (AID 1296009); conditions: MCC and control cell lines, CellTiter-Glo viability, 72 h
# Procedure, shortened: (§2)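 Dose-response viability screen; 72 hr exposure at 37 degree celsius; CellTiter-Glo added, 10 min room temperature, luminescence read; RLUs scaled between no-cell and DMSO wells.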
# HEK293T = experiment: as above; conditions: MCC and control cell lines, CellTiter-Glo viability, 72 h; at 44.8 µM (top of the series)
# Procedure, shortened: as §2
# MCC-13 = experiment: as above; conditions: MCC and control cell lines, CellTiter-Glo viability, 72 h; series mostly up to 46 µM
# Procedure, shortened: as §2
# MCC-26 = experiment: as above; conditions: MCC and control cell lines, CellTiter-Glo viability, 72 h; series mostly up to 46 µM
# Procedure, shortened: as §2
# MKL-1 = experiment: as above; conditions: MCC and control cell lines, CellTiter-Glo viability, 72 h; series mostly up to 46 µM
# Procedure, shortened: as §2
# MKL-2 = experiment: as above; conditions: MCC and control cell lines, CellTiter-Glo viability, 72 h; series mostly up to 46 µM
# Procedure, shortened: as §2
# NIH3T3 [4] = experiment: as above; conditions: MCC and control cell lines, CellTiter-Glo viability, 72 h; at 44.8 µM (top of the series) unless noted
# Procedure, shortened: as §2
# [5] = at 44.8 µM (top of the series) unless noted
# Also: nearly all actives have a fitted effect of over 60% in size.
# Potency is read from the fitted curve at half-maximal effect.
SMILES,outcome (HaCat [1]),max response (KB-3-1),max response (NIH3T3 [2]),outcome (NIH3T3 [2]),outcome (HACAT [3]; [5]),outcome (HEK293T),Potency (MCC-13),Potency (MCC-26),Potency (MKL-1),Potency (MKL-2),outcome (NIH3T3 [4]),max response (HaCat [1]),Potency (KB-3-1),outcome (HACAT [3]; at 17.4 µM (top of the series)),outcome (HACAT [3]; at 44.8 µM (top of the series)),Potency (NIH3T3 [2])
CCc1ccc(CCOc2ccc(CC3SC(=O)NC3=O)cc2)nc1 (stereo unspecified),inactive,-8.26% and 7.14%,0.801%,inactive,inactive,inactive,inactive,inactive,inactive,inactive,inactive,,,,,
CCOc1cc(C(=O)Nc2ccc(Cl)c(-c3nc4ccccc4[nH]3)c2)cc(OCC)c1OCC,,-16% and -9.64%,-3.49%,inactive,,,inactive,inactive,inactive,,inactive,1.32% and 3.52%,,,,
CNC(=O)c1ccc(N2C(=S)N(c3ccc(C#N)c(C(F)(F)F)c3)C(=O)C2(C)C)cc1F,inactive,8.38%,-6.26%,,inactive,,inactive,inactive,inactive,inactive,,,,,,
Cc1cc(C=c2sc3nc4ccccc4n3c2=O)c(C)n1-c1ccccc1,inactive,1.4%,-1.17%,,inactive,,inactive,inactive,inactive,inactive,,,,,,
CCOc1cc(C=C2C(=O)N(c3ccccc3)N=C2C)cc(Cl)c1OCC(=O)OC,inactive,4.4%,-3.61%,,inactive,,inactive,inactive,inactive,inactive,,,,,,
CCn1c(-c2nonc2N)nc2c(C#CC(C)(C)O)ncc(OC[C@H]3CCCNC3)c21,inactive,,,inactive,inactive,,inactive,inactive,inactive,inactive,inactive,,9.35 µM (active),,,
CC(C)(C)NCC(O)c1ccc(O)c(CO)c1 (stereo unspecified),inactive,-0.699%,,inactive,inactive,,inactive,inactive,inactive,inactive,inactive,,,,,
CCN(c1ccccc1)c1cc(NC)[n+](C)c(C)n1,inactive,7.88%,-7.55%,,inactive,,inactive,inactive,inactive,inactive,,,,,,
O=C(Nc1nc2ccccc2n1CCN1CCOCC1)c1cccc([N+](=O)[O-])c1,inactive,4.26%,,inactive,inactive,inactive,inactive,inactive,,,inactive,,,,,
C[C@]12CC[C@H](O)CC1=CC[C@@H]1[C@H]2CC[C@]2(C)C(c3cccnc3)=CC[C@H]12,inactive,-14.4%,0.502%,,inactive [at 17.4 µM],,inactive,inactive,inactive,inactive,,,,,,
Nc1ccc(S(=O)(=O)Nc2ccnn2-c2ccccc2)cc1,inactive,-3.13% and 3.95%,4.45% and 3.04%,,,,inactive,inactive,inactive,inactive,,,,inactive,inactive,
CCC(=O)N[C@H]1CC[C@H](C(=O)N(C)c2ccc(-c3nc4ccccc4o3)cc2)C1,inactive,-16.3%,-2.14%,,inactive,,inactive,inactive,inactive,,,,,,,
CCCc1nc2c(C)cc(-c3nc4ccccc4n3C)cc2n1Cc1ccc(-c2ccccc2C(=O)O)cc1,inactive,14.7% and 4.38%,1.27%,inactive,inactive,inactive,inactive,inactive,inactive,inactive,inactive,,,,,
O=C(O)COCCN1CCN(C(c2ccccc2)c2ccc(Cl)cc2)CC1 (stereo unspecified),,6.76% and 8.88%,-0.466%,inactive,,,inactive,inactive,inactive,inactive,inactive,-5.21% and -2.14%,,,,
COc1cccc2cc(-c3nc(C4CCC(C(=O)O)CC4)n4ncnc(N)c34)[nH]c12 (stereo unspecified),,,-35.2%,,,,inactive,inactive,inactive,inactive,,-14.5%,2.35 µM (active),,,7.31 µM (active)
OC[C@H](Cc1ccccc1)Nc1nc(Oc2ccc3c(c2)CCC3)nc2c1ncn2Cc1ccc(-c2ccccc2)cc1,inactive,-22.3%,1.2%,,inactive,,inactive,inactive,inactive,inactive,,,,,,
O=C1CCc2cc(OCCCCc3nnnn3C3CCCCC3)ccc2N1,inactive,-0.483% and -0.724%,,inactive,inactive,,inactive,inactive,inactive,inactive,inactive,,,,,
COc1cc2c(cc1OC)CN(CCc1ccc(NC(=O)c3cccc4c(=O)c5cccc(OC)c5[nH]c34)cc1)CC2,inactive,4.69% and -0.508%,3.98%,inactive,inactive,,inactive,inactive,inactive,16.6 µM (active),inactive,,,,,
